PubChem BioAssay
“And” between values parts separate entries of the source, which are not always exact repeats. Identical values can stand only once. The source made the active and inactive calls. Rule as the data show it: active = fold change permeability below about 0.7 or above about 1.3; inactive = in between.

Test: modulators of brain endothelial barrier permeability, primary screen, cell-based, FITC-avidin fluorescence, HTS (AID 1963498); also: test concentration not given here
Settings: actives lie on both sides

Row | SMILES | fold change permeability
1 | N[C@@H]1C[C@H]1c1ccccc1 | 0.9 (inactive)
2 | C#CCOC(=O)C1=CCCN(C)C1 | 1 (inactive)
3 | NCCc1ccc(O)cc1 | 0.7 (active)
4 | CC(C)Oc1cccnc1N(C)C1CCN(Cc2ccccc2)CC1 | 1.5 (active)
5 | C=CCN1CC[C@]23c4c5ccc(O)c4O[C@H]2C(=O)CC[C@@]3(O)[C@H]1C5 | 1 (inactive)
6 | NCCc1ccc(S(=O)(=O)F)cc1 | 1 (inactive)
7 | O=C[C@H](Cl)[C@@H](O)[C@H](O)[C@H](O)CO | 1.1 (inactive)
8 | NCC(CP(=O)(O)O)c1ccc(Cl)cc1 (stereo unspecified) | 1 (inactive)
9 | C[N+](C)(C)CCOC(=O)CBr | 1 (inactive)
10 | CC(C)(C)NCC(O)c1ccccc1Cl (stereo unspecified) | 0.7 (active)
11 | Cc1nccc2c1[nH]c1ccccc12 | 1.2 (inactive)
12 | CC(CCc1ccccc1)NC(C)C(O)c1ccc(O)cc1 (stereo unspecified) | 0.8 (inactive)
13 | N[C@@H](Cn1oc(=O)[nH]c1=O)C(=O)O | 1.1 (inactive)
14 | COc1cc([C@@H]2c3cc4c(cc3[C@H](O)[C@H]3COC(=O)[C@H]23)OCO4)cc(OC)c1OC | 1.2 (inactive)
15 | COc1ccc2[nH]cc(CCN)c2c1 | 0.8 (inactive)
16 | NCC(O)c1ccc(O)cc1 (stereo unspecified) | 0.9 (inactive)
17 | CCCN(CCC)[C@@H]1CCc2cccc(O)c2C1 | 1.2 (inactive)
18 | CN[C@@H]1C[C@@H](c2ccc(Cl)c(Cl)c2)c2ccccc21 | 1.2 (inactive)

Row | SMILES | fold change permeability
19 | C[N+]1(C)[C@@H]2CC[C@H]1CC(OC(=O)C(CO)c1ccccc1)C2 (stereo partly specified) | 1 (inactive)
20 | CN1[C@H]2C[C@H](OC(=O)[C@H](CO)c3ccccc3)C[C@@H]1[C@@H](O)C2 | 0.8 (inactive)
21 | C[N+](C)(C)CC#CCOC(=O)Nc1cccc(Cl)c1 | 0.9 (inactive)
22 | C[N+]1(C)CCOC(O)(c2ccc(-c3ccc(C4(O)C[N+](C)(C)CCO4)cc3)cc2)C1 (stereo unspecified) | 1.1 (inactive)
23 | CC(C(O)c1ccc(O)cc1)N1CCC(Cc2ccccc2)CC1 (stereo unspecified) | 1.3 (active)
24 | O=P1(N(CCCl)CCCl)NCCCO1 (stereo unspecified) | 1 (inactive)
25 | CC(C)C[C@H](NP(=O)(O)O[C@@H]1O[C@@H](C)[C@H](O)[C@@H](O)[C@H]1O)C(=O)N[C@@H](Cc1c[nH]c2ccccc12)C(=O)O | 1.4 (active)
26 | CCn1cc(C(=O)O)c(=O)c2ccc(C)nc21 | 0.9 (inactive)
27 | O=C1C=CC(=O)C=C1 | 1 (inactive)
28 | c1ccc(C2CC2)c(OCC2=NCCN2)c1 | 1 (inactive)
29 | CCC1(C2=NCCN2)Cc2ccccc2O1 (stereo unspecified) | 1 (inactive)
30 | CC(Cc1ccc(OCC(=O)O)cc1)NCC(O)c1cccc(Cl)c1 (stereo unspecified) | 1 (inactive)
31 | NCCCP(=O)(O)O | 1.3 (active)
32 | O=C(O)Cc1cnc[nH]1 | 1 (inactive)
33 | COc1ccc(CCNCc2ccc(OC)c3ccccc23)cc1 | 1.7 (active)
34 | CO[C@H]1CC[C@@H](O[C@H]2C[C@H]([C@]3(C)CC[C@]4(C[C@H](O)[C@@H](C)[C@@H]([C@@H](C)/C=C(\C)C(=O)[C@H](C)C[C@H](C)C(=O)O)O4)O3)O[C@]3(O[C@@H]([C@H]4O[C@@](O)(CO)[C@H](C)C[C@@H]4C)C[C@@H]3C)[C@@H]2C)O[C@@H]1C | 1.3 (active)
35 | C[N+](C)(C)CC#CCN1CCCC1=O | 1 (inactive)
36 | NC(N)=NOCC[C@H](N)C(=O)O | 1 (inactive) and 0.8 (inactive)
